Assay in all cases: PBM binding z-score (relative to random genomic background probes); higher = stronger binding; sequences stand for … in GC…GCGATTGACAGCGTAGAATGAAGG
In assay [1] the test system is FXR:RXRa (NR concentration 270 nM, RXRa partner concentration 90 nM). The gist of the method: (§1)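 Regression normalization was applied to scanned fluorescence from custom Agilent 4×180K protein-binding microarrays. Before scanning, arrays were incubated 1 h with ligand-free nuclear receptor dimers, and binding was detected with antibodies against each partner (one per run). Binding z-scores use the random background probes as reference.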

Assay [2] has as its system LXRa:RXRa (NR concentration 270 nM, RXRa partner concentration 90 nM). The gist of the method:
as §1

For assay [3], the system named is LXRa homodimer (NR concentration 270 nM). The gist of the method: as §1
Assay [4] has as its system LXRb:RXRa (NR concentration 270 nM, RXRa partner concentration 90 nM). The gist of the method: as §1
Assay [5] relates to LXRb homodimer (NR concentration 270 nM). The procedure, abridged: as §1
Assay [6] deals with PPARa:RXRa (NR concentration 270 nM, RXRa partner concentration 90 nM). The gist of the method: as §1
Assay [7] has as its system PPARg:RXRa (NR concentration 180 nM, RXRa partner concentration 90 nM). The gist of the method:
as §1

Assay [8] has as its system PPARg:RXRa 270nM:90nM, anti-RXR (NR concentration 270 nM, RXRa partner concentration 90 nM). The procedure, abridged: as §1
In assay [9] the test system is PPARg:RXRa 30nM:10nM, anti-RXR (NR concentration 30 nM, RXRa partner concentration 10 nM). The gist of the method:
as §1

Assay [10] has as its system PPARg:RXRa 90nM:30nM, anti-RXR (NR concentration 90 nM, RXRa partner concentration 30 nM). The procedure, abridged: as §1
Assay [11] concerns PPARg:RXRa DBDmut IVT, anti-RXR (DBD mutation: RXRa K156A/R161A, NR concentration 270 nM, RXRa partner concentration 90 nM). The procedure, abridged: as §1
The test system of assay [12] is PPARg:RXRa IVT, anti-PPARg (NR concentration 270 nM, RXRa partner concentration 90 nM). The gist of the method:
as §1

Assay [13] deals with PPARg DBDmut:RXRa IVT, anti-PPARg (DBD mutation: PPARg1 K132A/R137A, NR concentration 270 nM, RXRa partner concentration 90 nM). The gist of the method:
as §1

For assay [14], the system named is PPARg DBDmut IVT, anti-PPARg (DBD mutation: PPARg1 K132A/R137A, NR concentration 270 nM). The procedure, abridged: as §1
Assay [15] relates to PPARg homodimer (NR concentration 180 nM). The procedure, abridged: as §1
Assay [16] has as its system PXR:RXRa (NR concentration 270 nM, RXRa partner concentration 90 nM). The gist of the method:
as §1

Assay [17] relates to PXR homodimer (NR concentration 270 nM). The procedure, abridged:
as §1

Assay [18] has as its system RARa:RXR (NR concentration 270 nM, RXRa partner concentration 90 nM). The procedure, abridged:
as §1

Assay [19] concerns RARa homodimer (NR concentration 270 nM). The gist of the method: as §1
The test system of assay [20] is RARb:RXRa (NR concentration 270 nM, RXRa partner concentration 90 nM). The procedure, abridged: as §1

Drawing on the supplement of paper PMC6555819, this text covers PBM binding z-score for 6 sequences.

With CCTACTGGGCCAAGGTCATTTATCAGTCAAAGCA, the PBM binding z-score stood at 3 in assay [1]; 3 in [2]; 1.94 in assay [3]; 3.53 in assay [4]; 0.242 in assay [5]; 3.92 in [6]. Also, the PBM binding z-score in assay [7] worked out at 4.1; in assay [8], 4.33; in assay [9] it was 1.69; in [10], 3.57; in assay [11], 3.45; in assay [12], 4.56. Further, the PBM binding z-score is -0.913 in assay [13]; -0.873 in assay [14]; 1.83 in assay [15]; 3.22 in assay [16]; 1.73 in [17]; 3.28 in assay [18]. Also, the PBM binding z-score in [19] was 0.0192; in assay [20], 3.15.
On to CGTAGCAGGCCAGGGTCACTCAAGCATTTCGCTT, for which the PBM binding z-score in assay [1] was 2.18; in assay [2], 1.78; in assay [3] it was -0.329; in assay [4], 2.14; in [5], -1.14; in assay [6], 2.89. The PBM binding z-score in assay [7] is 0.663; in assay [8], 1.49; in [9] it was -0.228; in [10], 0.716; in assay [11], 0.638; in assay [12], 1.11. Besides, the PBM binding z-score in assay [13] was -0.725; in assay [14] it was -1.16; in assay [15], 0.494; in [16], 2.28; in assay [17] it was -0.189; in assay [18] it was 2.69. Besides, the PBM binding z-score is -0.182 in assay [19] and 2.66 in assay [20].
Consider ACGAGCAGGCCAAGTTTGGGTCACTCAAACAAAG, for which the PBM binding z-score in assay [1] is 0.0598; in assay [2], -0.0138; in [3] it was -0.363; in [4], 0.536; in [5], -0.887; in [6], 1.33. For the same sequence, the PBM binding z-score in [7] is -0.00564; in [8], 0.0624; in assay [9] it was -0.543; in assay [10], -0.429; in assay [11] it was -0.114; in assay [12], 0.246. Also, the PBM binding z-score was -0.842 in assay [13]; -0.922 in assay [14]; 0.235 in [15]; 0.69 in assay [16]; -0.152 in assay [17]; 1.46 in [18]. Besides, the results for the PBM binding z-score in assay [19] and in assay [20] were -0.613 and 1.54, respectively.
On to AGTCAAAGTTCAGGACGAGGTAACATAAAGCACG, for which the PBM binding z-score in [1] amounted to 4.23; in assay [2], 4.01; in assay [3], 1.38; in assay [4], 2.25; in assay [5] it was 0.512; in assay [6], 3.45. The PBM binding z-score in [7] was 4.84; in assay [8] it was 4.91; in assay [9], 2.27; in assay [10], 4.16; in assay [11], -0.187; in assay [12], 1.85. Further, the PBM binding z-score in [13] came to 1.18; in assay [14], 0.12; in assay [15], 2.12; in assay [16], 3.37; in assay [17] it was 1.47; in assay [18], 3.33. In addition, the PBM binding z-score in assay [19] came out at 0.906; in [20], 4.15.
For the sequence CCTATTAGTTGACCATAAGGGCAACCCAAGCTCG, the PBM binding z-score came to 1.15 in [1]; 0.607 in assay [2]; 0.597 in assay [3]; 0.677 in assay [4]; 0.607 in [5]; 0.81 in assay [6]. Moreover, the PBM binding z-score worked out at 0.661 in assay [7]; 0.62 in assay [8]; 0.211 in [9]; 0.475 in assay [10]; 0.483 in assay [11]; 0.597 in [12]. Also, the PBM binding z-score in assay [13] amounted to 0.502; in [14] it was 0.375; in assay [15], 1.63; in assay [16] it was 1.12; in assay [17] it was 1.26; in [18] it was 1.22. Also, the PBM binding z-score in [19] came to 1.66; in [20], 1.53.
As for CAGCCTCGGTCAGGGCCAGTATAGGAGGAACGTT, the PBM binding z-score in assay [1] is -0.344; in [2], -0.223; in [3], -0.491; in [4], -0.601; in assay [5], -1.46; in [6] it was -0.701. Also, the PBM binding z-score is -0.243 in assay [7]; -1.13 in assay [8]; -1.22 in assay [9]; -1.45 in assay [10]; -0.887 in assay [11]; -0.552 in [12]. The PBM binding z-score was -1.14 in assay [13]; -2.31 in assay [14]; -0.745 in assay [15]; -0.881 in assay [16]; -0.661 in assay [17]; -0.746 in assay [18]. Besides, the PBM binding z-score was -0.656 in assay [19] and 2.01 in assay [20].
